The entries come from a sample that favours the strongest signals as a whole.
Tests used:
Experiment in all cases: glycan array binding signal (z-score within array); higher = stronger binding
Conditions in all cases: glycan notation: IUPAC condensed, linker removed
[1] = molecular target: Fuc(a1-2)Gal(b1-3)GlcNAc(b1-2)Man(a1-3)[Fuc(a1-2)Gal(b1-3)GlcNAc(b1-2)Man(a1-6)]Man(b1-4)GlcNAc(b1-4)GlcNAc
Procedure, shortened: (§1)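 Glycan array data came from 3228 arrays in the Consortium for Functional Glycomics database, and only arrays with an available protein sequence were kept. Glycan names were put into IUPAC-condensed notation, and columns mapping to the same glycan were averaged. The binding signal is a within-array Z-score, averaged across arrays of one protein sequence run at different concentrations or buffers and across linkers. A negative Z-score can be read as non-binding.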

[2] = molecular target: Fuc(a1-2)Gal(b1-3)GlcNAc(b1-3)[Fuc(a1-3)[Gal(b1-4)]GlcNAc(b1-6)]Gal(b1-4)Glc
Procedure, shortened: as §1

[3] = molecular target: Fuc(a1-2)Gal(b1-3)GlcNAc(b1-3)[Gal(b1-4)GlcNAc(b1-6)]Gal(b1-4)Glc
Procedure, shortened: as §1

[4] = molecular target: Fuc(a1-2)[Gal(a1-3)]Gal
Procedure, shortened: as §1

[5] = molecular target: Fuc(a1-2)[Gal(a1-3)]Gal(b1-4)[Fuc(a1-3)]Glc
Procedure, shortened: as §1

[6] = molecular target: Fuc(a1-2)[GalNAc(a1-3)]Gal(b1-4)GlcNAc
Procedure, shortened: as §1

[7] = molecular target: Fuc(a1-2)[GalNAc(a1-3)]Gal(b1-4)GlcNAc(b1-3)Gal(b1-4)GlcNAc
Procedure, shortened: as §1

[8] = molecular target: Fuc(a1-3)[Gal(b1-4)]GlcNAc(b1-2)Man(a1-3)[Fuc(a1-3)[Gal(b1-4)]GlcNAc(b1-2)Man(a1-6)]Man(b1-4)GlcNAc(b1-4)GlcNAc
Procedure, shortened: as §1

[9] = molecular target: Gal(a1-4)Gal(b1-4)GlcNAc(b1-2)Man(a1-3)[Gal(a1-4)Gal(b1-4)GlcNAc(b1-2)Man(a1-6)]Man(b1-4)GlcNAc(b1-4)GlcNAc
Procedure, shortened: as §1

[10] = molecular target: Gal(b1-3)GlcNAc
Procedure, shortened: as §1

[11] = molecular target: Gal(b1-3)GlcNAc(b1-3)Gal(b1-3)GlcNAc
Procedure, shortened: as §1

[12] = molecular target: Gal(b1-3)GlcNAc(b1-3)Gal(b1-4)GlcNAc
Procedure, shortened: as §1

[13] = molecular target: Gal(b1-3)[Fuc(a1-4)]GlcNAc(b1-3)Gal(b1-3)[Fuc(a1-4)]GlcNAc
Procedure, shortened: as §1

[14] = molecular target: Gal(b1-4)GlcNAc(b1-2)Man(a1-6)[GlcNAc(b1-2)Man(a1-3)]Man(b1-4)GlcNAc(b1-4)GlcNAc
Procedure, shortened: as §1

[15] = molecular target: Gal(b1-4)GlcNAc(b1-3)[Gal(b1-4)GlcNAc(b1-6)]GalNAc
Procedure, shortened: as §1

[16] = molecular target: Gal6S(b1-3)GlcNAc
Procedure, shortened: as §1

[17] = molecular target: GalNAc(a1-3)GalNAc(a1-3)Gal(a1-4)Gal(b1-4)GlcNAc
Procedure, shortened: as §1

[18] = molecular target: Glc(b1-4)Glc
Procedure, shortened: as §1

[19] = molecular target: GlcA(b1-3)Gal
Procedure, shortened: as §1

[20] = molecular target: GlcNAc(a1-3)Gal(b1-4)GlcNAc
Procedure, shortened: as §1

[21] = molecular target: GlcNAc(b1-2)Man(a1-3)[GlcNAc(b1-2)Man(a1-6)]Man(b1-4)GlcNAc(b1-4)GlcNAc
Procedure, shortened: as §1

[22] = molecular target: GlcNAc(b1-2)Man(a1-3)[GlcNAc(b1-2)Man(a1-6)]Man(b1-4)GlcNAc(b1-4)[Fuc(a1-6)]GlcNAc
Procedure, shortened: as §1

[23] = molecular target: GlcNAc(b1-2)Man(a1-3)[GlcNAc(b1-4)][GlcNAc(b1-2)Man(a1-6)]Man(b1-4)GlcNAc(b1-4)GlcNAc
Procedure, shortened: as §1

[24] = molecular target: GlcNAc(b1-2)[GlcNAc(b1-6)]Man(a1-6)[GlcNAc(b1-2)Man(a1-3)]Man(b1-4)GlcNAc(b1-4)GlcNAc
Procedure, shortened: as §1

[25] = molecular target: GlcNAc(b1-2)[GlcNAc(b1-6)]Man(a1-6)[GlcNAc(b1-2)Man(a1-3)][GlcNAc(b1-4)]Man(b1-4)GlcNAc(b1-4)GlcNAc
Procedure, shortened: as §1

[26] = molecular target: GlcNAc(b1-3)Gal
Procedure, shortened: as §1

[27] = molecular target: GlcNAc3Prop(b1-4)GlcNAc
Procedure, shortened: as §1

[28] = molecular target: Man(a1-3)[Man(a1-6)]Man(a1-6)[Man(a1-3)]Man(b1-4)GlcNAc(b1-4)GlcNAc
Procedure, shortened: as §1

[29] = molecular target: Neu5Ac(a2-3)Gal
Procedure, shortened: as §1

[30] = molecular target: Neu5Ac(a2-3)Gal(b1-4)[Fuc(a1-3)]GlcNAc(b1-3)GalNAc
Procedure, shortened: as §1

[31] = molecular target: Neu5Ac(a2-3)Gal(b1-4)[Fuc(a1-3)]GlcNAc(b1-6)[Neu5Ac(a2-3)Gal(b1-3)]GalNAc
Procedure, shortened: as §1

[32] = molecular target: Neu5Ac(a2-6)Gal
Procedure, shortened: as §1

[33] = molecular target: Neu5Ac(a2-6)Gal(b1-3)GlcNAc(b1-3)[Gal(b1-4)GlcNAc(b1-6)]Gal(b1-4)Glc
Procedure, shortened: as §1

[34] = molecular target: Neu5Ac(a2-6)Gal(b1-4)GlcNAc(b1-2)Man(a1-6)[GlcNAc(b1-2)Man(a1-3)]Man(b1-4)GlcNAc(b1-4)GlcNAc
Procedure, shortened: as §1

[35] = molecular target: Neu5Ac(a2-6)Gal(b1-4)GlcNAc(b1-3)Gal(b1-4)GlcNAc(b1-3)Gal(b1-4)GlcNAc
Procedure, shortened: as §1

[36] = molecular target: Neu5Ac(a2-6)GalNAc(b1-4)GlcNAc
Procedure, shortened: as §1

[37] = molecular target: Neu5Ac(a2-6)GlcNAc(b1-4)GlcNAc
Procedure, shortened: as §1

[38] = molecular target: Neu5Ac(a2-8)Neu5Ac(a2-3)Gal(b1-4)Glc
Procedure, shortened: as §1

[39] = molecular target: Neu5Ac9Ac(a2-6)Gal(b1-4)GlcNAc
Procedure, shortened: as §1

[40] = molecular target: Neu5Gc(a2-3)Gal(b1-4)GlcNAc
Procedure, shortened: as §1

B1: LSectin (Mus musculus), Q8BNX1 (protein)
chain: MNTGEYNKLGSAIEEVSRGQLGRWECYKQRLFFLVLALLVATVLWALILSTLLSSASSKLRVLLSHQDLLRTNASEQKMTLSSLKDDIGACRNCCSVTKAQLQTTLAEFKDIQAKLMEQESILKELQERVTQDLAKASRDRENIRSELFQALEAVKRQNSSCEQCPPSWLPFQGSCYYFSETQATWDTAQSYCGGQGAHLVIVRGLNEQGFLSQHTRGRGYWLGLRAVRHLNKIQGYRWVDGASLNFSHWNSGEPNDSRGHEDCIMMLHSGLWNDAPCTNERDGWICEKRSSCY
- glycan array binding signal (z-score) [1]: -0.18
- glycan array binding signal (z-score) [2]: -0.187
- glycan array binding signal (z-score) [3]: -0.188
- glycan array binding signal (z-score) [4]: -0.145
- glycan array binding signal (z-score) [5]: -0.124
- glycan array binding signal (z-score) [6]: -0.176
- glycan array binding signal (z-score) [7]: -0.185
- glycan array binding signal (z-score) [8]: -0.158
- glycan array binding signal (z-score) [9]: -0.18
- glycan array binding signal (z-score) [10]: -0.132
- glycan array binding signal (z-score) [11]: -0.18
- glycan array binding signal (z-score) [12]: -0.175
- glycan array binding signal (z-score) [13]: -0.172
- glycan array binding signal (z-score) [14]: 4.08
- glycan array binding signal (z-score) [15]: -0.192
- glycan array binding signal (z-score) [16]: -0.188
- glycan array binding signal (z-score) [17]: -0.19
- glycan array binding signal (z-score) [18]: -0.17
- glycan array binding signal (z-score) [19]: -0.169
- glycan array binding signal (z-score) [20]: -0.14
- glycan array binding signal (z-score) [21]: 6.38
- glycan array binding signal (z-score) [22]: 5.47
- glycan array binding signal (z-score) [23]: 7.84
- glycan array binding signal (z-score) [24]: 4.99
- glycan array binding signal (z-score) [25]: 7.22
- glycan array binding signal (z-score) [26]: -0.164
- glycan array binding signal (z-score) [27]: -0.168
- glycan array binding signal (z-score) [28]: -0.172
- glycan array binding signal (z-score) [29]: -0.148
- glycan array binding signal (z-score) [30]: -0.154
- glycan array binding signal (z-score) [31]: -0.181
- glycan array binding signal (z-score) [32]: -0.118
- glycan array binding signal (z-score) [33]: -0.187
- glycan array binding signal (z-score) [34]: 4.19
- glycan array binding signal (z-score) [35]: -0.182
- glycan array binding signal (z-score) [36]: 3.69
- glycan array binding signal (z-score) [37]: -0.18
- glycan array binding signal (z-score) [38]: -0.158
- glycan array binding signal (z-score) [39]: -0.16
- glycan array binding signal (z-score) [40]: -0.156
